High-throughput results (PubChem BioAssay)
In the library only some 11% were active in any assay of this set; here they are far more common.
JMJD2A Tudor inh – inhibitors of human JMJD2A Tudor domain; O75164; Potency, µM (highest dose often 114 µM), for inactives: at the top dose activity change, negative = inhibition, hits mostly inhibitors; AlphaScreen JMJD2A-Tudor / H3K4me3 peptide binding; hit rate 4.4% among 390,000; note: potency is the fitted concentration of half-maximal effect; % is set by controls: 0 for no effect and ±100 for the full control effect; nearly all actives have a fitted effect of over 50% in size
Target sequence (O75164 whole entry, looked up, the tested form may be a part): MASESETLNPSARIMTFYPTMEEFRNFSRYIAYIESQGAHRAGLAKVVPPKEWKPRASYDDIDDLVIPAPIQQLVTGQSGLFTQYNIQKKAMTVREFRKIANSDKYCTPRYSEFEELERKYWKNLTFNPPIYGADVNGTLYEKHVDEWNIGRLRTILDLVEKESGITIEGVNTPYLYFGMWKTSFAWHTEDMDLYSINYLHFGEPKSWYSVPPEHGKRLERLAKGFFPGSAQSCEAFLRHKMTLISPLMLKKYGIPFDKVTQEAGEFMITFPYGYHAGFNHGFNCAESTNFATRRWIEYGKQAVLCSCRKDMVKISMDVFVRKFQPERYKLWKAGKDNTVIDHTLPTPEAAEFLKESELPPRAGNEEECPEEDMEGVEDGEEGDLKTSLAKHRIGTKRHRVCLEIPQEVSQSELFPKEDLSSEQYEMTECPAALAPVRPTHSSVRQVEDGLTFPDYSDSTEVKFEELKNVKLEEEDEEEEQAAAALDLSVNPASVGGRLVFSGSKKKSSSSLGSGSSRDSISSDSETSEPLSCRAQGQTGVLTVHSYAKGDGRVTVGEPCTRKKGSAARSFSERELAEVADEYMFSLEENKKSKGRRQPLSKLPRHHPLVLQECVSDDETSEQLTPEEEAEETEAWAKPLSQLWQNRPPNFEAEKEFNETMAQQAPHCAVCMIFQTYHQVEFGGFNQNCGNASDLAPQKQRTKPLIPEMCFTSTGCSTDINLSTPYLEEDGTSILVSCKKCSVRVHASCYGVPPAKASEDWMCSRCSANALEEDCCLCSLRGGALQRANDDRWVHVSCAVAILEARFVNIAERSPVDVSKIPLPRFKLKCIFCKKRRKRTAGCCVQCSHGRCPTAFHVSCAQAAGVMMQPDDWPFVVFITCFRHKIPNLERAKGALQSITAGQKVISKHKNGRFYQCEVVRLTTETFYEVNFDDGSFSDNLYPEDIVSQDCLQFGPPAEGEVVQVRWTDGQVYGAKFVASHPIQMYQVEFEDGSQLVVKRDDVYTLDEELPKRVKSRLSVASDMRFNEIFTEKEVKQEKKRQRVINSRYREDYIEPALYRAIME
G9a inh – G9a (human) methyltransferase inhibition; Q96KQ7; G9a H3K9 monomethylation, AlphaScreen, 2 h; Potency, µM (titrated, usually from 102 µM), without a hit: top-dose activity, negative = inhibition, actives largely listed as inhibitors; hit rate 8.8% among 350,000; note: potency is the fitted concentration of half-maximal effect; % is set by controls: 0 for no effect and ±100 for the full control effect; nearly all actives have a fitted effect of over 75% in size
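Signal arises when biotinylated H3K9 peptide, once monomethylated, bridges streptavidin donor and antibody-captured acceptor beads. Enzyme at 20 nM was preincubated 15 min with test compounds; peptide 500 nM and SAM 20 uM then reacted for 2 h.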
PI5P4Ka inh – blocks human PI5P4K alpha kinase activity; PI5P4Kalpha enzyme, ADP-Glo luminescence, 60 min; stronger effect = lower value; max response, %; hit rate 1.2% among 330,000; AID 652105; active = max response of -50% or lower; inconclusive = between -30% and -50%; inactive = -30% or higher; note: value at the top dose of about 77 µM; % is set by controls: 0 for no effect and ±100 for the full control effect
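Compounds were pin-transferred onto PI5P4Kalpha and substrate in HEPES pH 7.4 buffer with EGTA, CHAPS and 5% DMSO. ATP (5 microM final) started the reaction, which ran 60 minutes at room temperature before ADP-Glo detection.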
HP1b binding inh – HP1-beta chromodomain-methylated histone interaction inhibition. P83916. AlphaScreen HP1-beta / biotin-H3K9me3 peptide binding. Potency, µM (highest dose often 114 µM), for the others: at the top dose activity change, negative = inhibition, actives largely listed as inhibitors. hit rate 0.56% among 390,000; note: potency is the fitted concentration of half-maximal effect; nearly all actives have a fitted effect of over 70% in size
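AlphaScreen: HP1-beta (50 nM) preformed 30 min with biotin-H3(1-18)K9me3 peptide (50 nM) in PBS pH 7.4, 0.01% Tween-20. Compound added for 30 min at RT, then streptavidin donor/nickel chelate acceptor beads (10 ug/mL) for 30 min.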
L3MBTL1 inh – L3MBTL1 (human) inhibition | Q9Y468 | AlphaScreen L3MBTL1–H3K9me1 peptide binding | Potency, µM (titrated, usually from 57.1 µM), inactives show at the top dose activity, negative = inhibition, actives largely listed as inhibitors | hit rate 0.66% among 230,000 | AID 485360; note: potency is the fitted concentration of half-maximal effect; % is set by controls: 0 for no effect and ±100 for the full control effect; nearly all actives have a fitted effect of over 60% in size
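L3MBTL1 (50 nM) pre-complexed 30 min with biotinylated H3(1-15)K9me1 peptide (75 nM), then compounds added for 30 min at room temperature; AlphaScreen streptavidin donor/nickel chelate acceptor beads (10 ug/mL final) read after 30 min dark incubation.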
BAZ2B inh – blocks human BAZ2B; hit rate 4.4% among 360,000; Potency, µM (top dose mostly 114 µM), without a hit: at the top dose activity change, negative = inhibition, most hits filed as inhibitors; AlphaScreen BAZ2B-H3K14Ac peptide displacement; Q9UIF8; note: potency is the fitted concentration of half-maximal effect; % is set by controls: 0 for no effect and ±100 for the full control effect; nearly all actives have a fitted effect of over 60% in size
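AlphaScreen displacement: compounds (up to 110uM) incubated 30 min at room temperature with a preformed 50 nM BAZ2B/50 nM biotinylated H3K14Ac peptide complex in PBS pH 7.4 with Tween-20. Donor and acceptor beads at 10 ug/mL final added, 20 min light-protected before reading.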
* = called active by the depositor; ? = inconclusive; / = no result given; [ ] = dose if it differs, or a comment. Unless noted, calls come from the whole dose curve; as a rule, active = well fitted inhibition curve with a large enough effect; inconclusive = small, poorly fitted or top-dose-only effect; inactive = no such curve, though single readings can be large or run the other way.

SMILES	JMJD2A Tudor inh	G9a inh	PI5P4Ka inh	HP1b binding inh	L3MBTL1 inh	BAZ2B inh
CCCc1cc(C(=O)NNC(=S)Nc2cccc(C)c2)cs1	-24.6%	8.91µM*	-7.9	?	-10.0%	-23.7%
CC1(C)Cc2c(sc3[nH]c(=S)n(Cc4ccco4)c(=O)c23)CO1	?	50.1µM*	/	-7.7%	-0.9%	-3.1%
Cc1noc(NS(=O)(=O)c2ccc(NC(=O)C34CC5CC(C3)CC(n3cnc(Cl)n3)(C5)C4)cc2)c1C	-7.4%[57.1 µM]	-29.9%[59 µM]	4.0	43.3%	0.0%	-26.0%
CC(=O)Nc1ccc(S(=O)(=O)Nc2cc(C)ccn2)cc1	-9.8%	50.1µM*	3.3	37.2%	16.8%	-10.9%
O=C(C1CCCN(S(=O)(=O)c2cccc3cccnc23)C1)N1CCc2ccccc21 (centres undefined)	-23.2%	44.7µM*	-6.5	46.0%	/	0.8%
Nc1nc(Sc2ccc([N+](=O)[O-])c3nonc23)c2[nH]cnc2n1	28.2µM*	/	-83.5*	8.91µM*	/	/
Cc1sc(-c2cccnc2)nc1OC(=O)C1CC1	-2.3%	20µM*	5.7	25.9%	-1.4%	-24.4%
Cc1cc2c(=O)n(C)c(SCC(=O)Nc3ccccc3)nc2s1	3.9%	-1.0%[59 µM]	-10.7	19.3%	/	-1.0%
COCCn1c(C)c(C)c(S(=O)(=O)c2ccccc2)c1N	-15.3%	35.5µM*	-3.4	49.8%	/	?
CCCCc1oc2ccccc2c1C(=O)c1cc(I)c(N(CC)CCOCC)c(I)c1	56.2µM*	/	/	-6.1%	/	/
O=C(c1ccccc1Cl)N(Cc1ccco1)c1ccccn1	-24.8%	-2.0%[59 µM]	/	22.3%	/	-19.5%
O=C(Nc1ccc(F)cc1F)c1cc2c(=O)n3ccccc3nc2s1	-6.8%	-24.2%[59 µM]	/	18.4%	/	5.1%
CCCN(CCC)C1=N/C(=C\c2ccco2)C(=O)N1c1ccccc1	-22.9%	?	4.3	0.9%	/	50.1µM*
COc1cn(-c2ccccc2)nc1C(=O)Nc1ccc(C)cc1	-15.5%	-2.6%	-1.2	13.7%	/	-4.1%
Cc1ccc(C(C)CCN2CCC(n3nccc3NC(=O)c3ccccc3)CC2)o1 (centres undefined)	-20.7%	28.2µM*	-2.5	-18.7%	/	-25.3%
O=C(Nc1ccc2oc(-c3ccccc3Cl)nc2c1)c1ncn[nH]1	28.2µM*	?	/	10.3%	-17.4%	50.1µM*
Cc1nnc(N2CCCC(C(=O)NCc3ccccc3)C2)c2nn(-c3ccccc3)c(C)c12 (centres undefined)	-3.4%	-6.1%[59 µM]	/	21.5%	/	-2.9%
Cc1ccc2occ(CC(=O)N(Cc3ccc(Cl)cc3)Cc3ccco3)c2c1	31.6%	-3.8%[59 µM]	/	59.1%	/	9.8%
CS(=O)(=O)c1ccc2nc(NC(=O)CN3CCN(Cc4ccccc4)CC3)sc2c1	?	12.6µM*	/	17.0%	2.9%	-5.1%
O=C(OCC(=O)N1CCN(c2ccccc2)CC1)c1ccc(Cl)nc1	-1.7%	?	-6.0	13.3%	12.3%	-1.3%
O=C(CN1C(=O)COc2ccc(Cl)cc21)Nc1nccs1	-0.7%	27.1%[12.7 µM]	-4.5	15.4%	-0.6%	-0.9%
O=C(CCS(=O)(=O)c1ccc(Br)s1)Nc1cc(C(F)(F)F)cc(C(F)(F)F)c1	2.4%	6.5%[59 µM]	/	42.2%	/	14.4%
COc1ccc(OC)c(/C=C2\SC(=S)N(NS(=O)(=O)c3ccccc3)C2=O)c1	?	-37.4%[12.7 µM]	?	-2.7%	/	39.8µM*
O=c1cc(-c2ccc(O)cc2)oc2cc(O)ccc12	/	-11.6%[2.33 µM]	/	/	/	/
O=C(CSc1nc2c([nH]c3ccccc32)c(=O)n1-c1ccccc1)NCc1ccc(F)cc1	-11.9%	7.1%[59 µM]	/	7.0%[57 µM]	/	3.1%
SMILES	JMJD2A Tudor inh	G9a inh	PI5P4Ka inh	HP1b binding inh	L3MBTL1 inh	BAZ2B inh
CCN(CC)CCNC(=O)c1cc(-c2ccco2)nc2ccccc12	63.1µM*	31.6µM*	-14.5	-1.9%	/	-29.1%
CCOc1ccccc1NC(=O)Cn1c(=O)n(-c2ccc(C)cc2)c(=O)c2c1cnn2C	-9.6%	-5.1%[59 µM]	/	31.5%	/	-0.4%
S=C1NCN(Cc2ccccc2)CN1	-20.1%	?	0.5	48.0%	-6.7%	24.3%
CCOC(=O)c1ccccc1NC(=O)Cn1c(=O)n(CCC(=O)NCc2ccccc2OC)c(=O)c2ccccc21	-10.9%	-6.0%[59 µM]	/	14.5%	/	-9.3%
CCOC(=O)C(=Cc1cc(=O)c(OC)co1)C(=O)OCC	4.7%	10µM*	-2.0	?	0.6%	-2.8%
COc1ccc(/C=C/C(=O)Nc2ccc(S(=O)(=O)N3CCOCC3)cc2)c(OC)c1	-19.9%	?	-2.5	35.7%	-10.1%	6.3%
CCOc1ccc(NC(=O)CN2C(=O)c3ccccc3Sc3ccc(C(=O)OC)cc32)cc1	-3.2%	7.4%[59 µM]	/	24.6%[57 µM]	/	3.3%
Cc1[nH]c2ccccc2c1-c1nc(N)sc1C	-23.1%	70.8µM*	-4.2	7.5%	/	?
COc1ccc(-c2noc(C3CC(=O)N(c4ccc5c(c4)OCCO5)C3)n2)c(OC)c1 (centres undefined)	-31.3%	10.7%[59 µM]	/	0.8%	/	-21.1%
Cc1ccc(Nc2c(-c3ccc(C)o3)nc3ccccn23)cc1	?	/	/	-13.8%	/	/
CCCc1nc2nc(C)c(NS(=O)(=O)c3ccc(C(C)(C)C)cc3)c(=O)n2[nH]1	-4.9%	79.4µM*	-0.3	61.1%	/	4.3%
COc1ccccc1-n1c(-c2ccccc2)n[nH]c1=S	2.82µM*	/	-20.1	11.8%	-1.7%	-24.0%
CN(C)CCN(C(=O)c1ccc2c(c1)CCCC2)c1nc2cc3c(cc2s1)OCCO3	44.7µM*	/	-0.3	?	/	-1.3%
Cc1cc(NC(c2cccnc2)c2ccc3cccnc3c2O)no1 (centres undefined)	31.6µM*	35.5µM*	-10.3	26.2%	?	7.94µM*
Cc1ccc(S(=O)(=O)NCC2CCC(C(=O)NCCc3ccccc3)CC2)cc1 (centres undefined)	-22.3%	-21.1%[59 µM]	/	-9.1%	/	1.9%[57.1 µM]
CCc1cccc(NC(=O)Cn2nc(-c3cc(C)ccc3C)ccc2=O)c1	?	-6.2%[59 µM]	/	9.9%	/	-12.7%
CC(C)(C)C1CCc2c(sc(NC(=O)Cn3nnc(-c4ccccc4Cl)n3)c2C#N)C1 (centres undefined)	-32.5%	-21.5%[59 µM]	/	-24.4%	/	-25.5%
CC(=O)c1cccc(NC(=S)N2CCc3ccccc32)c1	-27.1%	35.5µM*	-2.5	4.5%	/	-0.4%
O=C(O)COc1ccc(Br)cc1/C=N/O	-31.6%	56.2µM*	-5.8	24.1%	?	?
